# Results as given in publication PMC7862700, “An all-to-all approach to the identification of sequence-specific readers for epigenetic DNA modifications on cytosine”.
# Tests used:
# Assay in all cases: DAPPL (digital affinity profiling via proximity ligation, sequencing); 10 mM Tris-HCl pH 7.5, 50 mM NaCl, 1 mM DTT, 4% glycerol, room temperature, 30 min; GST-TFs on glutathione beads, 16-mer random dsDNA library, 0.1% formaldehyde crosslink after washing; high values mean tight binding
# Settings in all cases: protein: recombinant; tags: N-terminal GST; dsDNA, one strand shown
# FLI1 = target: T1, FLI1 (Homo sapiens, UniProt Q01543 1-452)
# T1 sequence: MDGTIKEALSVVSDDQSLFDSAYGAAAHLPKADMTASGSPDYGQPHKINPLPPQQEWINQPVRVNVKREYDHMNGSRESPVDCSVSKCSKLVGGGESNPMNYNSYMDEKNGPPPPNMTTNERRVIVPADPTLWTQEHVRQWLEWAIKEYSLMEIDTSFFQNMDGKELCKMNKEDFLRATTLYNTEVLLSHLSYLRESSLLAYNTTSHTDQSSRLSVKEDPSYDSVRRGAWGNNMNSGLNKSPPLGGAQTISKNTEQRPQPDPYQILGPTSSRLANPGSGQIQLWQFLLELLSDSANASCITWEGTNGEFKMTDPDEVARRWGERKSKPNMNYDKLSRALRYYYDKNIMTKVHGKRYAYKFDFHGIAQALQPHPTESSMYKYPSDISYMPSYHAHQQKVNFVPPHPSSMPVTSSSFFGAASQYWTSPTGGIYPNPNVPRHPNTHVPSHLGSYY
# How it was run: (§1)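 Yeast served to express human transcription factors as GST fusions, which were then captured on glutathione beads and labelled with DNA barcodes. Pooled with a tag-only sample, they were incubated with 200 nmole of a 16-mer random double-stranded DNA library for 30 min at room temperature in Tris/NaCl/DTT/glycerol buffer, washed, crosslinked with 0.1% formaldehyde, ligated by proximity, amplified by PCR and sequenced. Dividing each hexamer's read frequency for a factor by its frequency for the tag-only sample gives the binding signal.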
# ELK1 = target: T2, ELK1 (Homo sapiens, UniProt P19419 1-428)
# T2 sequence: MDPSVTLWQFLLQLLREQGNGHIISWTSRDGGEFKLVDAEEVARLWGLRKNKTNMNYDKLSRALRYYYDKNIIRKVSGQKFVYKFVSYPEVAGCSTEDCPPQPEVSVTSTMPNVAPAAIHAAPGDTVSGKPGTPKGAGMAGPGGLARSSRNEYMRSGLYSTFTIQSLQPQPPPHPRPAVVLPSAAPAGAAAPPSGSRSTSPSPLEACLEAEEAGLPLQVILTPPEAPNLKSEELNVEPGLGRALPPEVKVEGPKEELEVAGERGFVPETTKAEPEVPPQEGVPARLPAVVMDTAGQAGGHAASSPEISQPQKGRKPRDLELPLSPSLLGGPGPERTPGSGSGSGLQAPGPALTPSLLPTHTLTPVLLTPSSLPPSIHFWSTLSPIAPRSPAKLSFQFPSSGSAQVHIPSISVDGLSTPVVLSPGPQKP
# How it was run: as §1
# GABPA = target: T3, GABPA (Homo sapiens, UniProt Q06546 1-454)
# T3 sequence: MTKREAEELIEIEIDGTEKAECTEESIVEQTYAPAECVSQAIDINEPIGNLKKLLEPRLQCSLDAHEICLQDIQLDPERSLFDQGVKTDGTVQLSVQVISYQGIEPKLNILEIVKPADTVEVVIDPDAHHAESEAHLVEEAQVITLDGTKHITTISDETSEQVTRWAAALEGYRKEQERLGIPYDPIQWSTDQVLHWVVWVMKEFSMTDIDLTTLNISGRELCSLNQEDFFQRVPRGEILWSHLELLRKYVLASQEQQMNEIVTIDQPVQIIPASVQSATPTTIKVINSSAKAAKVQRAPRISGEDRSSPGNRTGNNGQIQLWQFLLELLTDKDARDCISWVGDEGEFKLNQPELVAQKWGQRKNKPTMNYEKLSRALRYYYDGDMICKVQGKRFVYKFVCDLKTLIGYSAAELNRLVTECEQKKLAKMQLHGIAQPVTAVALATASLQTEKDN
# How it was run: as §1
# ERG = target: T4, ERG (Homo sapiens, UniProt P11308 1-479)
# T4 sequence: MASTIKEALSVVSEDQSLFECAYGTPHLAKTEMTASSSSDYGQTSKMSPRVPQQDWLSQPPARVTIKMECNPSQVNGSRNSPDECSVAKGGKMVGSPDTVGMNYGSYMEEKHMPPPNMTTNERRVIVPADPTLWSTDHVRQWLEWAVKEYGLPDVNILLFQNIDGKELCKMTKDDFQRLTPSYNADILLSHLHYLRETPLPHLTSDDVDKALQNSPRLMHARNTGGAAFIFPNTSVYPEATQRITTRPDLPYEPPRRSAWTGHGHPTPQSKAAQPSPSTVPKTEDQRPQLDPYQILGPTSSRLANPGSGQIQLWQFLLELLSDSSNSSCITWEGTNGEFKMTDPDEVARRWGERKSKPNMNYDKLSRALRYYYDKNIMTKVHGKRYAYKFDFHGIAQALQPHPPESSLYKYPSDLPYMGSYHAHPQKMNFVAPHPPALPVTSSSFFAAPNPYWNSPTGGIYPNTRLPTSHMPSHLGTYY
# How it was run: as §1
# ELF1 = ELF1 (Homo sapiens, UniProt P32519 1-619)
# Sequence of ELF1 (P32519 whole entry): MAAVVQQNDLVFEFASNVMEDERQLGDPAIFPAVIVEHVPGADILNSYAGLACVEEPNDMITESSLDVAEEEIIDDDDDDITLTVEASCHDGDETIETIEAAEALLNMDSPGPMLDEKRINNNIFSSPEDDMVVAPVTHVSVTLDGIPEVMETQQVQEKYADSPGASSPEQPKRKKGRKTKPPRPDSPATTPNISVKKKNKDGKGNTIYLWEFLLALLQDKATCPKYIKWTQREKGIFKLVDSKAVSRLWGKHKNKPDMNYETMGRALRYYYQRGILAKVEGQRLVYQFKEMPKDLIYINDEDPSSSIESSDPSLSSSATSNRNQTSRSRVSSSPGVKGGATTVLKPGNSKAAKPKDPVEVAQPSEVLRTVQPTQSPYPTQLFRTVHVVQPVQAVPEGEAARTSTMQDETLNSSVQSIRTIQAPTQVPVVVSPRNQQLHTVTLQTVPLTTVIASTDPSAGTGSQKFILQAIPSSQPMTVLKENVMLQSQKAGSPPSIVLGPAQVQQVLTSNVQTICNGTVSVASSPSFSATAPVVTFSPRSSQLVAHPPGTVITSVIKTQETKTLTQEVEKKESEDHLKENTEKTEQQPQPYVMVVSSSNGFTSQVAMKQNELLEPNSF
# How it was run: as §1
# EHF = target: T5, EHF (Homo sapiens, UniProt Q9NZC4 1-300)
# T5 sequence: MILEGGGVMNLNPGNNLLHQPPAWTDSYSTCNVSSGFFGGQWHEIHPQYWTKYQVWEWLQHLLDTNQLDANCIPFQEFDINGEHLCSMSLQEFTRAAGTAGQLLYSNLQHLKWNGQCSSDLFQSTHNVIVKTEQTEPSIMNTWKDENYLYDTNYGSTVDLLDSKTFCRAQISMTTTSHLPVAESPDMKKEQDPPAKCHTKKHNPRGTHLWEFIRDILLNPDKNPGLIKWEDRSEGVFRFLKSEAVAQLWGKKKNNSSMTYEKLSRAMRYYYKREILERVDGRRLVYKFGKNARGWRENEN
# How it was run: as §1
# SPIB = SPIB (Homo sapiens, UniProt Q01892 1-262)
# Sequence of SPIB (Q01892 whole entry): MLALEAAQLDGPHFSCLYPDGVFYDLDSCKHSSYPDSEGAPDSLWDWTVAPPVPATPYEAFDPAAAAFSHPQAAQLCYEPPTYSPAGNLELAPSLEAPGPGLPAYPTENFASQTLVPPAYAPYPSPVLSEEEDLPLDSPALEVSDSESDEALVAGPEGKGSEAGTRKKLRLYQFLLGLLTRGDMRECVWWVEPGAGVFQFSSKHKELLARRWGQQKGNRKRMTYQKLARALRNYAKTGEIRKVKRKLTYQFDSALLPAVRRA
# How it was run: as §1
# ELK3 = target: T6, ELK3 (Homo sapiens, UniProt P41970 1-407)
# T6 sequence: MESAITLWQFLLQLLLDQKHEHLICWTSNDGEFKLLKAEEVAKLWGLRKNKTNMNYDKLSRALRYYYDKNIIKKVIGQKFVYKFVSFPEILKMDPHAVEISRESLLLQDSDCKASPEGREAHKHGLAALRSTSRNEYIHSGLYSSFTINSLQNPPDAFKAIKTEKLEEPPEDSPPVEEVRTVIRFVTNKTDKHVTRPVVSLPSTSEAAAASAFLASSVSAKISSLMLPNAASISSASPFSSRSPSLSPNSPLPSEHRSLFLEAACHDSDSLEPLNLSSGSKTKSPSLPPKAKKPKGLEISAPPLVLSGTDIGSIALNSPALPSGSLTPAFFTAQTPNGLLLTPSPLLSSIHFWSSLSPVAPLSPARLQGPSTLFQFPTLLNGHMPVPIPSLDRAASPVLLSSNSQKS
# How it was run: as §1
# ELF4 = ELF4 (Homo sapiens, UniProt Q99607 1-663)
# Sequence of ELF4 (Q99607 whole entry): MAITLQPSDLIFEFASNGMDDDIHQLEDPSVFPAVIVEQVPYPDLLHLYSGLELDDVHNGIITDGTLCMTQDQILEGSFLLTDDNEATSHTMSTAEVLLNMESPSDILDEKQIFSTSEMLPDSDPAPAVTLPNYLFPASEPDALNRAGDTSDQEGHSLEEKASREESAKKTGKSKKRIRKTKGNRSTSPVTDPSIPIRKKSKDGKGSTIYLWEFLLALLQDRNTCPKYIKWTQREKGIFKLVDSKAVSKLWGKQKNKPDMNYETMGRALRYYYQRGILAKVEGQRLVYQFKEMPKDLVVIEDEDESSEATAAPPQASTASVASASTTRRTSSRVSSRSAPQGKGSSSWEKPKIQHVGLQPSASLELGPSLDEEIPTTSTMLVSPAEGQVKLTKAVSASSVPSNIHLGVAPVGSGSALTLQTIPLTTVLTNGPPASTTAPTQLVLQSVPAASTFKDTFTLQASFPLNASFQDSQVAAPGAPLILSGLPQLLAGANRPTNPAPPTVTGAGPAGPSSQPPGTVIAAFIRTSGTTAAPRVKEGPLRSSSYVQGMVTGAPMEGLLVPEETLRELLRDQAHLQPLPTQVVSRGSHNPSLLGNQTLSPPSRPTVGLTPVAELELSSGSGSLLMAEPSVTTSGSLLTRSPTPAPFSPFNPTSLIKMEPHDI
# How it was run: as §1
# ELK4 = target: T7, ELK4 (Homo sapiens, UniProt P28324-2 1-405)
# T7 sequence: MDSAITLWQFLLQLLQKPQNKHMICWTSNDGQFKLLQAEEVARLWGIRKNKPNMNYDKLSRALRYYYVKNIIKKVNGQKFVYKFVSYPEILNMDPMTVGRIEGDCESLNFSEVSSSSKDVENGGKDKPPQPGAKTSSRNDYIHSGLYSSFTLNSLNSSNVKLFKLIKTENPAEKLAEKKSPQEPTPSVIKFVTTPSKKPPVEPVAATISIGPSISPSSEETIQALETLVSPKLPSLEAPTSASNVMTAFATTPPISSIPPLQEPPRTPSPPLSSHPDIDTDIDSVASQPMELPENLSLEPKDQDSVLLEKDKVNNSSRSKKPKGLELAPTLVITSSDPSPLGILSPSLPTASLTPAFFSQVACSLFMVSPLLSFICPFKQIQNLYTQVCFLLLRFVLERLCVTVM
# How it was run: as §1
# ELF3 = target: T8, ELF3 (Homo sapiens, UniProt P78545 1-371)
# T8 sequence: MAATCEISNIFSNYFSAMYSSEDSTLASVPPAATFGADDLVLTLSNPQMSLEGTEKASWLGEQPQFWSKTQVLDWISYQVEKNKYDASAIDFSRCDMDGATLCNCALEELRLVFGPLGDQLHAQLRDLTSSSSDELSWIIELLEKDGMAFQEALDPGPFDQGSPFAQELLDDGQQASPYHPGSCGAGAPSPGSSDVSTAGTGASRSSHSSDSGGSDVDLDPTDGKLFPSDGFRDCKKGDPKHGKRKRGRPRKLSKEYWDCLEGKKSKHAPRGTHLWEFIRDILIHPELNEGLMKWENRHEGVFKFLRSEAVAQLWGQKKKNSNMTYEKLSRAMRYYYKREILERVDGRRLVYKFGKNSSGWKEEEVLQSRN
# How it was run: as §1
# ETV1 = ETV1 (Homo sapiens, UniProt P50549 1-477)
# Sequence of ETV1 (P50549 whole entry): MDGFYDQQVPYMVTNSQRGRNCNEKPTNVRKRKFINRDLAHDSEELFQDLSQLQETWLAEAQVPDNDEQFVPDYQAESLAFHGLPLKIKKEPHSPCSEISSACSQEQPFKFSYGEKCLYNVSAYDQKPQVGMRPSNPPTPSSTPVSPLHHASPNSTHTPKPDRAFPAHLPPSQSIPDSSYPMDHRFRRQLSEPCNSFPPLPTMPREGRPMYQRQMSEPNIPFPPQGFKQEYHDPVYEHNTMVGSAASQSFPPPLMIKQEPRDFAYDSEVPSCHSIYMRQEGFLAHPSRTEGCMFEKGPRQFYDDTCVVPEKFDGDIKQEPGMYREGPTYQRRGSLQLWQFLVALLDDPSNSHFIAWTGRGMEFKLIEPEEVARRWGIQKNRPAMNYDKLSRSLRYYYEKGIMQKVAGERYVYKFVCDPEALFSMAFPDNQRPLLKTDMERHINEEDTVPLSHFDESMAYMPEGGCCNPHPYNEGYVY
# How it was run: as §1
# ERF = target: T9, ERF (Homo sapiens, UniProt P50548 1-548)
# T9 sequence: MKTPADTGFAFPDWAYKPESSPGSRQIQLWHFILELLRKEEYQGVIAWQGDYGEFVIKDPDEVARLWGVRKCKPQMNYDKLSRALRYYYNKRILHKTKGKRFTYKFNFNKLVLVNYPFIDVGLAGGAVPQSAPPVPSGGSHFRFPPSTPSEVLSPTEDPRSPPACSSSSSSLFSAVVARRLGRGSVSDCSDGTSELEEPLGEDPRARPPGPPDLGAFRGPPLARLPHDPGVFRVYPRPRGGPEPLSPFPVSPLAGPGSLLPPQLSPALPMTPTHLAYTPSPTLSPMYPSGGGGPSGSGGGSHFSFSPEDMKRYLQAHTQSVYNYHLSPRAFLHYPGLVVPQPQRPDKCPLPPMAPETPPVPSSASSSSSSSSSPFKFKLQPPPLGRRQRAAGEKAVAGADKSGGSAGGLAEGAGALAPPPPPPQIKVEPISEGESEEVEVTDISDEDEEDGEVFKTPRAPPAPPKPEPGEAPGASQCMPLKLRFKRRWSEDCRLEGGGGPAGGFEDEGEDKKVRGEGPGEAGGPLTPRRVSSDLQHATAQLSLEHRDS
# How it was run: as §1
# ETV3L = target: T10, ETV3L (Homo sapiens, UniProt Q6ZN32 1-361)
# T10 sequence: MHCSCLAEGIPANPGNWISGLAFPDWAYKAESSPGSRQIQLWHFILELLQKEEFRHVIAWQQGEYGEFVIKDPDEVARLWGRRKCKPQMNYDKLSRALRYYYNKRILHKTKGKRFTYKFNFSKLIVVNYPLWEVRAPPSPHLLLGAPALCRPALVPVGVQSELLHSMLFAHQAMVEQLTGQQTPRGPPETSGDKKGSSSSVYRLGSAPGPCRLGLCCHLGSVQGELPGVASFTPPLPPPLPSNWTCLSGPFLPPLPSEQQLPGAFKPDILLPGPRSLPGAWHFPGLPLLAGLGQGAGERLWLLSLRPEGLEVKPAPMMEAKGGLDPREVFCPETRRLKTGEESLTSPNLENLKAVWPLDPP
# How it was run: as §1
# ETV3 = target: T11, ETV3 (Homo sapiens, UniProt P41162-2 1-143)
# T11 sequence: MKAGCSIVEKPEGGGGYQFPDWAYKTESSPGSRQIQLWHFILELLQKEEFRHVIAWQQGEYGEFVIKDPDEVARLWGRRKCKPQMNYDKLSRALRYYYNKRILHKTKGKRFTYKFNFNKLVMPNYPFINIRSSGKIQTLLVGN
# How it was run: as §1
# ETV6 = ETV6 (Homo sapiens, UniProt P41212 1-452)
# Sequence of ETV6 (P41212 whole entry): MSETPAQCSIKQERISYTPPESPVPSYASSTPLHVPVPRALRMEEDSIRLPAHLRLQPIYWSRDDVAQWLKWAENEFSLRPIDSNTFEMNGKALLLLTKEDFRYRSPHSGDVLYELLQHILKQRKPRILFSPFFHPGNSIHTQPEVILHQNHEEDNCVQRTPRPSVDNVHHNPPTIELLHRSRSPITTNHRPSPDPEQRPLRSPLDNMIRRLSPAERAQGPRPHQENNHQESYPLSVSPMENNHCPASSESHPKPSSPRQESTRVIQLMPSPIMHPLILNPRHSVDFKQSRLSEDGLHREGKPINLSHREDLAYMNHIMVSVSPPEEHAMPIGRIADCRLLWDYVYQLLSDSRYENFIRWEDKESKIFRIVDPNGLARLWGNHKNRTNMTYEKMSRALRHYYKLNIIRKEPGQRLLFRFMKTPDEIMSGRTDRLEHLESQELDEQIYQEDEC
# How it was run: as §1
sequence,measurement,setting,value
GATCCA,binding signal,FLI1,"1.01 fold enrichment (6-mer frequency, TF over GST control)"
same,binding signal,ELK1,"1.08 fold enrichment (6-mer frequency, TF over GST control)"
same,binding signal,GABPA,"1.16 fold enrichment (6-mer frequency, TF over GST control)"
same,binding signal,ERG,"1.03 fold enrichment (6-mer frequency, TF over GST control)"
same,binding signal,ELF1,"1.04 fold enrichment (6-mer frequency, TF over GST control)"
same,binding signal,EHF,"1.07 fold enrichment (6-mer frequency, TF over GST control)"
same,binding signal,SPIB,"1.08 fold enrichment (6-mer frequency, TF over GST control)"
same,binding signal,ELK3,"1.02 fold enrichment (6-mer frequency, TF over GST control)"
same,binding signal,ELF4,"1.05 fold enrichment (6-mer frequency, TF over GST control)"
same,binding signal,ELK4,"1.03 fold enrichment (6-mer frequency, TF over GST control)"
same,binding signal,ELF3,"1.15 fold enrichment (6-mer frequency, TF over GST control)"
same,binding signal,ETV1,"1.07 fold enrichment (6-mer frequency, TF over GST control)"
same,binding signal,ERF,"1.03 fold enrichment (6-mer frequency, TF over GST control)"
same,binding signal,ETV3L,"1.06 fold enrichment (6-mer frequency, TF over GST control)"
same,binding signal,ETV3,"1.05 fold enrichment (6-mer frequency, TF over GST control)"
same,binding signal,ETV6,"1.05 fold enrichment (6-mer frequency, TF over GST control)"
